This passage reports manual score results from PubChem BioAssay AID623911 (Vanderbilt High Throughput Screening Facility, 2012).

The whole screen tested about 2,100 compounds, of which about 770 (37%) were called active.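 How the source made its calls: active means by-eye trace score of 1 for enhancers or -1 for inhibitors, so actives lie on both sides (some results past the limit were not filed as active); inactive means score 0, or 3 fluorescent, or 4 baseline rise.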 The list shows a part of the results.

The target in the assay is G protein-activated inward rectifier potassium channel 2 (Homo sapiens) + G protein-activated inward rectifier potassium channel 1 (Homo sapiens) (UniProt P48051+P48549). The assay can be described thus: GIRK1/2 thallium flux modulators, retest, confirmation, cell-based, HEK293 rmGlu8/hGIRK1/2, FluoZin-2 (AID 623911). Particulars: HEK293 rmGlu8/hGIRK1/2, thallium flux FluoZin-2; actives lie on both sides; glutamate co-added at its EC20 level.
Sequence of G protein-activated inward rectifier potassium channel 2 (Homo sapiens) + G protein-activated inward rectifier potassium channel 1 (Homo sapiens) (P48051 whole entry, looked up): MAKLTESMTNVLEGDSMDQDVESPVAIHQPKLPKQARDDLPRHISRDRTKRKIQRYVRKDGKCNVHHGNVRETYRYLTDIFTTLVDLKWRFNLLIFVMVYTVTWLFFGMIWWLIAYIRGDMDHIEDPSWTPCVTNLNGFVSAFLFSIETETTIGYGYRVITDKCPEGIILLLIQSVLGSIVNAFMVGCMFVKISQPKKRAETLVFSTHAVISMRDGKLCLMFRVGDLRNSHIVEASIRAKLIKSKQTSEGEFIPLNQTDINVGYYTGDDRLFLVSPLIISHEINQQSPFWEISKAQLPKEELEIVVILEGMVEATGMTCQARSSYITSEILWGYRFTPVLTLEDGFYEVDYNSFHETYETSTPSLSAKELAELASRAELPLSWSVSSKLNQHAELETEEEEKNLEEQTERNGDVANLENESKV
Sequence of G protein-activated inward rectifier potassium channel 2 (Homo sapiens) + G protein-activated inward rectifier potassium channel 1 (Homo sapiens) (P48549 whole entry, looked up): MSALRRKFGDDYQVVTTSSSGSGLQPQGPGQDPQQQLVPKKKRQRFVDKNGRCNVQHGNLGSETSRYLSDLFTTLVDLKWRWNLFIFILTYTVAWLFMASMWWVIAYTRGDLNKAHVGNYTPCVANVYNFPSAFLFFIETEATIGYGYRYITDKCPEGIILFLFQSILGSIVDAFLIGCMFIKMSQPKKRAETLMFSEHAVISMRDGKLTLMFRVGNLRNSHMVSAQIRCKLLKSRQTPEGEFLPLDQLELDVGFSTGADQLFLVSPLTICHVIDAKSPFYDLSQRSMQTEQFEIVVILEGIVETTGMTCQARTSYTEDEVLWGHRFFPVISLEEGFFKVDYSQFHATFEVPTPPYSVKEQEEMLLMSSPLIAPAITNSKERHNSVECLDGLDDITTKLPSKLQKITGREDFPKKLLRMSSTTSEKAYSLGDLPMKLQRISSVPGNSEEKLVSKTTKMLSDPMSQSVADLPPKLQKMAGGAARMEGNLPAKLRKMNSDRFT
For `CCN(CC)C(=O)CN(c1ccc2c(c1)OCO2)S(C)(=O)=O`, the manual score is 0 (inactive).

On to `Cc1oc(-c2cccc(Cl)c2)nc1CN1CCC(C(=O)NCc2ccco2)CC1`, for which the manual score is -1 (active).

In the case of `CCOc1ccc(NC(=O)NC23CC4CC(CC(C4)C2)C3)cc1`, the manual score is 1 (active).

Consider `Cc1ccc(S(=O)(=O)N2CCN(C)CC2)cc1-c1nnc2c3ccccc3c(C)nn12`, for which the manual score is 0 (inactive).

For `CCn1c(-c2cc3ccccc3cc2O)n[nH]c1=S`, the manual score was 0 (inactive).

With `CC(=O)Oc1ccc2c(c1)Oc1cc(OC(C)=O)ccc1C21OC(=O)c2ccccc21`, the manual score was 3 (inactive).

With `Cc1sc2nc(C(C)C)nc(SCC(=O)N3c4ccccc4CC3C)c2c1C` (configuration not stated), the manual score is 1 (active).

Regarding `O=C(NC(=S)NC1CCCCCC1)c1cncc(Br)c1`, the manual score is 0 (inactive).

On to `CC1(C)NC(=O)NC2(C)NC(=O)NC(C)(C)C12` (configuration not stated), for which the manual score is 0 (inactive).

In the case of `CC(C)C(C)(C#N)NC(=O)CSc1ncnc2sc(-c3ccccc3)cc12` (configuration not stated), the manual score is 0 (inactive).

`Cc1ccccc1N=Nc1ccc(O)c2ncccc12`: the manual score was 0 (inactive).

For the compound `O=C1CN(C(=O)CSc2nc3cc(Cl)ccc3c(=O)n2Cc2ccccc2)c2ccccc2N1`, the manual score was 1 (active).

Turning to `Cc1nn(-c2ccccc2)c(OC(=O)c2cccs2)c1S(=O)(=O)c1ccccc1`, the manual score was 0 (inactive).

On to `CCCCOC(=O)c1ccc(NC(=S)NC(=O)c2c(Br)c(C)nn2C)cc1`, for which the manual score was 0 (inactive).

For the compound `CCC/C(=N/NC(=O)c1csc(C)c1C)c1ccc(Cl)s1`, the manual score was 0 (inactive).

Take `Cc1sc2ncnc(N(C)Cc3cccs3)c2c1C`: the manual score was -1 (active).

As to `Cc1ccc(-n2c(CSc3nc(C)cc(C)n3)nnc2SCC(=O)NCc2ccco2)cc1`, the manual score was 0 (inactive).

`CC1(C)CC2CC(C)(CN2c2ncnc3ccccc23)C1` (configuration not stated): the manual score is -1 (active).

`O=c1c2ccc(Cl)cc2[nH]c(=S)n1CCC1=CCCCC1`: the manual score was 0 (inactive).

For `CC(C)C(=O)Nc1ccccc1N1CCN(C(=O)c2ccccc2)CC1`, the manual score was -1 (active).

As to `CC(C)CC(=O)Nc1ccccc1-c1nnn(CC(=O)N2CCc3ccccc3C2)n1`, the manual score is 0 (inactive).

With `COc1cccc(C(=O)NCc2cn3ccsc3n2)c1`, the manual score was 0 (inactive).

As for `Cc1cccc(/C=C/C(=O)c2cc(Br)ccc(=O)c2O)c1`, the manual score is 1 (active).

Turning to `Nn1c(SC/C=C/c2ccccc2)nnc1-c1ccccn1`, the manual score is 0 (inactive).

Consider `CCOC(=O)N1CCN(C(=O)CSc2ncnc3ccccc23)CC1`, for which the manual score was 0 (inactive).

On to `Cc1ccccc1NC(=O)C(=O)NC(C)CCc1ccccc1` (configuration not stated), for which the manual score was 0 (inactive).

Regarding `CC1CCN(C(=S)NC(=O)c2ccccc2)CC1`, the manual score was 1 (active).

Take `CCN(CC)CCN1C(=O)c2oc3ccccc3c(=O)c2C1c1ccccc1` (configuration not stated): the manual score was 0 (inactive).

In the case of `CC(C)Oc1cccc(C(=O)NC(=S)Nc2ccccc2)c1`, the manual score is 0 (inactive).

As to `COc1c(Cl)cc(Cl)cc1CNCCNCC(C)O` (configuration not stated), the manual score was 1 (active).

With `CC(C)(C)c1ccc(-c2n[nH]c(=S)n2C2CCCC2)cc1`, the manual score is 0 (inactive).

Regarding `CCOC(=O)C(CC)Sc1nnc2cc(C)c3ccccc3n12` (configuration not stated), the manual score is 0 (inactive).

In the case of `CCOc1ccc2nc(/N=C/c3c(C)[nH]n(-c4ccccc4)c3=O)sc2c1`, the manual score is 1 (active).

Regarding `O=C(N/N=C1/C(=O)c2cccc3cccc1c23)c1ccc(Cl)cc1`, the manual score is 1 (active).

Take `CC1CCN(c2ccccc2NC(=S)NC(=O)c2ccco2)CC1`: the manual score was 0 (inactive).

For `Cc1ccccc1C(=O)NNC(=O)C(=O)Nc1cccc(Cl)c1C`, the manual score was 1 (active).

As for `CCCCSc1nc(N)c(NC(=O)c2ccco2)c(=O)[nH]1`, the manual score was 0 (inactive).

Regarding `Cc1ccc(C(=O)NNC(=S)NC(=O)c2ccc(Cl)cc2Cl)cc1`, the manual score was 0.5 (inactive).

As for `CCOC(=O)c1ccccc1NC(=O)CSc1nnc(Cc2cccn2C)n1-c1ccc(C)cc1`, the manual score was -1 (active).

Take `COc1cc(CNc2ccc(N3CCCC3)cc2)ccc1OCc1ccccc1`: the manual score was 0 (inactive).

In the case of `CCCCCn1nc(-c2ccccc2)c2nc3ccccc3nc21`, the manual score was 3 (inactive).

Take `Cc1ccc(C2CC2c2n[nH]c(=S)n2-c2ccc(C)cc2)cc1` (configuration not stated): the manual score was 0 (inactive).

For the compound `CCOC(=O)N/N=C/c1c(C)nn(-c2ccccc2Cl)c1Cl`, the manual score was 0 (inactive).

As for `O=C1NC(=S)SC1=C1CCCCCC1`, the manual score was 1 (active).

In the case of `CC(C)CNC(=S)Nc1ccc(Oc2ccccc2)cc1`, the manual score is 1 (active).

`CCOc1ccc(NC(=O)Nc2cc(C)ccc2OC)cc1`: the manual score was 1 (active).

On to `O=C(COc1ccccc1Cl)NC(=S)N1CCc2ccccc21`, for which the manual score is 1 (active).

On to `COc1ccccc1C(=O)NNC(=S)NC(=O)c1sc2ccccc2c1Cl`, for which the manual score was 0.5 (inactive).

With `Nc1nnc(C(=O)c2ccccc2N)s1`, the manual score is 0 (inactive).

Take `CC(=O)Oc1ccc(N(C(C)=O)S(=O)(=O)c2cccs2)c2ccccc12`: the manual score was 0 (inactive).

Regarding `CS(=O)(=O)N(CC(=O)NCc1ccco1)c1ccc(Cl)c(C(F)(F)F)c1`, the manual score was 0 (inactive).

Regarding `CCOC(=O)CSc1nc2c(sc3ccccc32)c(=O)n1CCCN1CCOCC1`, the manual score is -1 (active).

`CCCCOC(=O)Nc1ccc(C(=O)OCCC)cc1`: the manual score is 0 (inactive).

On to `Cc1ccc2oc(-c3cccc(NC(=S)NC(=O)c4cccs4)c3)nc2c1`, for which the manual score is 0 (inactive).

As for `CCN(CC)S(=O)(=O)c1cccc(S(=O)(=O)c2cccc(S(=O)(=O)N(CC)CC)c2)c1`, the manual score is -1 (active).

With `COC(=O)c1sc(NC(=S)NC(=O)c2ccccc2Cl)nc1C`, the manual score was 1 (active).

Consider `COC(=O)C(C)N(C(=O)c1cccc(Cl)c1)c1c(C)cccc1C` (configuration not stated), for which the manual score is -1 (active).

As to `Cc1csc(SCC(=O)Nc2nc3ccccc3s2)n1`, the manual score was 0 (inactive).

For the compound `COc1ccc(Cl)cc1C(=O)CSc1nnnn1C1CCCC1`, the manual score is 0 (inactive).

For `COC(=O)C1CCCN1C(=O)c1cccs1` (configuration not stated), the manual score is 0 (inactive).

`CC1=NN(C(N)=S)C(=O)C1N=Nc1ccccc1C` (configuration not stated): the manual score was 1 (active).

In the case of `O=C(NC(=S)NCCC1=CCCCC1)c1cncc(Br)c1`, the manual score is 0 (inactive).

As to `CC(=O)Nc1ccc(Oc2ncccn2)cc1`, the manual score is 0 (inactive).

On to `CCC(=O)c1ccc(N2CCN(C(=O)c3cc([N+](=O)[O-])ccc3N3CCN(C)CC3)CC2)c(F)c1`, for which the manual score was 0 (inactive).

For `FC(F)(F)c1ccc2nnc(-c3c(Cl)cccc3Cl)n2c1`, the manual score was 0 (inactive).

As for `CCC(C)(C)NC(=O)C(c1ccc(F)cc1)N(Cc1ccco1)C(=O)c1cnccn1` (configuration not stated), the manual score is 0 (inactive).

For the compound `CCN(CC)CCN1C(=O)c2oc3ccccc3c(=O)c2C1c1ccc(C)cc1` (configuration not stated), the manual score was 0 (inactive).
